A number with no mark means an inactive call. Results filed as inconclusive are left out. The source made the active and inactive calls. Unless noted, calls follow the shape of the dose curve; as a rule, active = well fitted curve in either direction with a large enough effect (not every such curve was filed as active); inconclusive = small, poorly fitted or top-dose-only effect, or another doubt; inactive = flat fitted curve, though single readings scatter.
How the values were obtained:
[1] = AP1 Signaling Pathway (AID 357); details: ME-180 AP-1-bla reporter, EGF-induced, beta-lactamase ratio, 5 h; at 17.2 µM (top of the series) unless noted;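 also: ME-180 reporter cells stimulated with EGF at its EC50 level; % is scaled to controls: 0 for no effect and ±100 for the full control effect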
Summary of the method: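 Cells are seeded overnight, exposed to compound titrations and an EC50 level of EGF for 5 hours at 37 °C, then loaded with CCF4 dye for 2.5 hours. Beta-lactamase activity under the AP-1 element is read as a blue/green ratio.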

[2] = NFAT Signaling Pathway (AID 444); details: Jurkat NFAT-bla M1, carbachol, beta-lactamase ratio, 5 h; at 17.2 µM (top of the series) unless noted;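 also: carbachol stimulus at about its EC50 of 1 µM final; % is scaled to controls: 0 for no effect and ±100 for the full control effect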
Summary of the method: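 Jurkat cells with NFAT-driven β-lactamase reporter and co-expressed M1 receptor, stimulated with carbachol (final 1 uM, ~EC50), compound titration, 5 h at 37 °C. CCF4 loaded 1 h at RT; 460/530 nm ratio gave %activity and AC50.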

[3] = Stat Signaling Pathway (AID 446); details: ME-180 SIE beta-lactamase reporter, IL-6 stimulated, 5 h; at 17.2 µM (top of the series) unless noted;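 also: ME-180 cervical cancer cells given 40 pM IL-6 alongside compound; SIE-controlled beta-lactamase reporter measured as 460/530 nm FRET emission ratio; % is scaled to controls: 0 for no effect and ±100 for the full control effect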
Summary of the method: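 Overnight-plated ME-180 cells bearing a STAT Inducible Element beta-lactamase reporter; 5 h co-exposure to compound and 40 pM IL-6; values normalized to 300 pM IL-6 and 125 nM JAK inhibitor controls.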

[4] = biological target: Glucocorticoid receptor (Homo sapiens) (UniProt P04150); assay: GR-GFP Redistribution (AID 450;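 active = compounds whose dose series gives a full or clear partial fitted curve of increased nuclear translocation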; also: potency is read from the fitted curve at half-maximal effect)
[5] = qHTS Assay for Identification of Small Molecule Agonists for Hypoxia Response Element Signaling Pathway (AID 914; active = well fitted activation curve with a large enough effect in the signal ratio, with a control signal flat, not every such curve was filed as active; the % refers to the signal ratio; also: potency is read from the fitted curve at half-maximal effect; as to activation: % of control where 0% means no effect); details: ME-180 HRE-bla reporter, beta-lactamase ratio, CoCl2, 17 h; activation: stronger effect = higher value
Summary of the method: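 ME-180 cells carrying an HRE-driven beta-lactamase reporter were treated with compounds in a titration series plus an EC50 level of CoCl2 for 17 h at 37 degrees Celsius; CCF4 readout as the 460nm/530nm ratio gave AC50 values.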

Sequence of Glucocorticoid receptor (Homo sapiens) (P04150 whole entry, looked up): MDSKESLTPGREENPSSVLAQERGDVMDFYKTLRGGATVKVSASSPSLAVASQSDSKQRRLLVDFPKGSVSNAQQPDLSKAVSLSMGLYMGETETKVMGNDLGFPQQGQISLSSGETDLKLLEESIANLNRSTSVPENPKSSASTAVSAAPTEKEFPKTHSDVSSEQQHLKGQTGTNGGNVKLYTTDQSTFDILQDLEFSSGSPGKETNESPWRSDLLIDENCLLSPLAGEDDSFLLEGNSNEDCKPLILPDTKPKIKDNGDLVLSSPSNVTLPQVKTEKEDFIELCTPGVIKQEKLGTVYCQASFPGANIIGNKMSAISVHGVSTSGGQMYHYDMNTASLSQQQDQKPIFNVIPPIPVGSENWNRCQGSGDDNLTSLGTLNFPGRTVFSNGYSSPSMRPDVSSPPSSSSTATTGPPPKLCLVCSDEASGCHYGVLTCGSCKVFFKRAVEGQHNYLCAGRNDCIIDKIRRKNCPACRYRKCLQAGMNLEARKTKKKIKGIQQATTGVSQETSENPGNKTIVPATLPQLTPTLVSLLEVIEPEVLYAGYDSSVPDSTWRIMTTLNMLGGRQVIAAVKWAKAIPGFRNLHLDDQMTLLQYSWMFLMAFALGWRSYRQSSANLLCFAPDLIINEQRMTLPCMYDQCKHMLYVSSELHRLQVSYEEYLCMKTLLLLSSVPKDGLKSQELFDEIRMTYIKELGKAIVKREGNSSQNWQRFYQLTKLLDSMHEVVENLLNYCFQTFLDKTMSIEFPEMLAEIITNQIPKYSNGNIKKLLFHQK

Fc1ccc(-c2cnc[nH]2)cc1
activity change, negative = inhibition [1]: 3.07%
activity change, negative = inhibition [2]: -3.45%
activity, negative = inhibition [3]: -3.45%
Potency [4]: > 20.6 µM
activation [5]: 14%

CC(C)CNC(=O)c1c(N)n(/N=C/c2cccnc2)c2nc3ccccc3nc12
activity change, negative = inhibition [1]: 9.25%
activity change, negative = inhibition [2]: 329% [activator] (active)
activity, negative = inhibition [3]: 16.6%
Potency [4]: > 20.6 µM
Potency [5]: 10 µM (active)

O=C(O)CCN(CCC(=O)O)c1nnc(SCc2ccccc2)s1
activity change, negative = inhibition [1]: 8.29%
activity change, negative = inhibition [2]: 12.2%
activity, negative = inhibition [3]: 11.2%
Potency [4]: > 20.6 µM
activation [5]: 24.5%

N#CC12CCCCC1CC1CCCCC1(C#N)N2Cc1cccnc1 (stereo not given)
activity change, negative = inhibition [1]: 11.8%
activity change, negative = inhibition [2]: -6.79%
activity, negative = inhibition [3]: 4.8%
Potency [4]: > 20.6 µM
activation [5]: 9.28%

N#Cc1nc(COc2ccccc2)oc1N1CCCC1
activity change, negative = inhibition [1]: -20.4%
activity change, negative = inhibition [2]: 4.75%
activity, negative = inhibition [3]: 0.032%
Potency [4]: > 20.6 µM
activation [5]: -0.614%

CC(C)(C)NCc1cc2ccccc2[nH]c1=O
activity change, negative = inhibition [1]: -4.82%
activity change, negative = inhibition [2]: -24.2%
activity, negative = inhibition [3]: 3.71%
Potency [4]: > 20.6 µM
activation [5]: -14.6%

Cc1ccc(C(=O)/C=C/Nc2cccc(O)c2)cc1
activity change, negative = inhibition [1]: 10.4%
activity change, negative = inhibition [2]: 1.57%
activity, negative = inhibition [3]: -17.8%
Potency [4]: > 20.6 µM
Potency [5]: 10 µM (active)

Cc1cc(Cl)ccc1OCC(=O)OC(C)C(=O)N(C)C (stereo not given)
activity change, negative = inhibition [1]: 3.68%
activity change, negative = inhibition [2]: 17.7%
activity, negative = inhibition [3]: -3.58%
Potency [4]: > 20.6 µM
activation [5]: -0.0413%

CC(C)Oc1ccc(/C(O)=C2/C(=O)C(=O)N(CCN(C)C)C2c2ccco2)cc1 (stereo not given)
activity change, negative = inhibition [1]: -1.52%
activity change, negative = inhibition [2]: -2.83%
activity, negative = inhibition [3]: 8.49%
Potency [4]: > 20.6 µM
activation [5]: -2.15%

COc1ccc(CNC(=O)c2c(C)cc(=O)oc2C)cc1OC
activity change, negative = inhibition [1]: 13.7%
activity change, negative = inhibition [2]: 13.8%
activity, negative = inhibition [3]: 9.9%
Potency [4]: > 20.6 µM
activation [5]: 12.6%

CC(C)COc1ccc(C(=O)NC(CC(C)C)C(=O)O)cc1 (stereo not given)
activity change, negative = inhibition [1]: -2.73%
activity change, negative = inhibition [2]: -7.69%
activity, negative = inhibition [3]: 3.82%
Potency [4]: > 20.6 µM
activation [5]: 11.5%

CCn1c(-c2ccco2)n[nH]c1=S
activity change, negative = inhibition [1]: 14%
activity change, negative = inhibition [2]: 4.37%
activity, negative = inhibition [3]: 4.5%
Potency [4]: > 20.6 µM
activation [5]: 13.1%

CCOC(=O)c1c(N)sc2c1CCC1C(=O)N(C3CCCCC3)C(=O)C21 (stereo not given)
activity change, negative = inhibition [1]: -12.9%
activity change, negative = inhibition [2]: -2.94%
activity, negative = inhibition [3]: -6.61%
Potency [4]: > 20.6 µM
activation [5]: -6.89%

Cc1nnc(SCCC#N)n(CCC#N)c1=O
activity change, negative = inhibition [1]: 25.1%
activity change, negative = inhibition [2]: -2.84%
activity, negative = inhibition [3]: -5.67%
Potency [4]: > 20.6 µM
activation [5]: 15.5%

COC(=O)c1ccc(=O)n(Cc2ccc3c(c2)OCO3)c1
activity change, negative = inhibition [1]: -0.911%
activity change, negative = inhibition [2]: 6.79%
activity, negative = inhibition [3]: -1.86%
Potency [4]: > 20.6 µM
activation [5]: 26.1%

COc1ccc(C2CC(C(F)(F)F)n3ncc(C(=O)Nc4cccc(O)c4)c3N2)cc1OC (stereo not given)
activity change, negative = inhibition [1]: -24.1%
activity change, negative = inhibition [2]: -0.0394%
activity, negative = inhibition [3]: -21.1%
Potency [4]: > 20.6 µM
activation [5]: -22.3%

CCN(CC)CCN1C(=O)C(O)=C(C(=O)c2cc3ccccc3o2)C1c1cccnc1 (stereo not given)
activity change, negative = inhibition [1]: 4.98%
activity change, negative = inhibition [2]: -3.08%
activity, negative = inhibition [3]: 2.38%
Potency [4]: > 20.6 µM
activation [5]: 11.5%

COCCNc1nc2c(c(=O)n(Cc3ccc(OC)cc3)c(=O)n2C)n1C
activity change, negative = inhibition [1]: -10.1%
activity change, negative = inhibition [2]: -7.8%
activity, negative = inhibition [3]: -12.3%
Potency [4]: > 20.6 µM
activation [5]: -9.75%

Cc1nn(-c2ccccc2)c2c1C(=O)NC(=O)C(C)(C)C2
activity change, negative = inhibition [1]: -3.8%
activity change, negative = inhibition [2]: 0.783%
activity, negative = inhibition [3]: 3.56%
Potency [4]: > 20.6 µM
activation [5]: -11.1%

O=C(c1ccc(=O)oc1)N1CCN(C(c2ccccc2)c2ccccc2)CC1
activity change, negative = inhibition [1]: 26.4%
activity change, negative = inhibition [2]: -101% (active)
activity, negative = inhibition [3]: -15.5%
Potency [4]: > 20.6 µM
activation [5]: 9.9%

Cc1cc(=O)oc(C)c1C(=O)Nc1cccc2nonc12
activity change, negative = inhibition [1]: -1.38%
activity change, negative = inhibition [2]: 11.1%
activity, negative = inhibition [3]: -0.713%
Potency [4]: > 20.6 µM
activation [5]: 1.4%

COc1ccc(C(=O)OC(C)CN2CCN(C)CC2)cc1OC (stereo not given)
activity change, negative = inhibition [1]: 4.78%
activity change, negative = inhibition [2]: -6.37%
activity, negative = inhibition [3]: 11.6%
Potency [4]: > 20.6 µM
activation [5]: 7.74%

CCN(CC)CCNc1nc2c(c(=O)[nH]c(=O)n2C)n1CCOc1ccccc1
activity change, negative = inhibition [1]: -3.03%
activity change, negative = inhibition [2]: -7.16%
activity, negative = inhibition [3]: 8.2%
Potency [4]: > 20.6 µM
activation [5]: 0.547%

CC1(C)CC(=O)C(C=Nc2ccc(Cl)cn2)=C(O)C1
activity change, negative = inhibition [1]: -10.2%
activity change, negative = inhibition [2]: 17.4%
activity, negative = inhibition [3]: 21.1%
Potency [4]: > 20.6 µM
activation [5]: -14.7%

CC(=O)N1CCN(c2nc(CC(C)C)c3c(c2C#N)CCC3)CC1
activity change, negative = inhibition [1]: -24.1%
activity change, negative = inhibition [2]: -8.91%
activity, negative = inhibition [3]: -3.38%
Potency [4]: > 20.6 µM
activation [5]: 24.5%

CCCOc1ccc(Cn2c(O)cc(=O)[nH]c2=O)cc1
activity change, negative = inhibition [1]: -5.5%
activity change, negative = inhibition [2]: 7.39%
activity, negative = inhibition [3]: -0.906%
Potency [4]: > 20.6 µM
activation [5]: 16.1%

CCCOC(=O)CSC1=C(C#N)C(c2ccc3c(c2)OCO3)CC(=O)N1 (stereo not given)
activity change, negative = inhibition [1]: -0.809%
activity change, negative = inhibition [2]: 11.1%
activity, negative = inhibition [3]: 1.94%
Potency [4]: > 20.6 µM
activation [5]: -15.4%

CC(C)NC(=O)N1CCOCCOCCN(C(=O)NC(C)C)CCOCCOCC1
activity change, negative = inhibition [1]: 8.52%
activity change, negative = inhibition [2]: 0.977%
activity, negative = inhibition [3]: 0.97%
Potency [4]: > 20.6 µM
activation [5]: 3.05%

COC(=O)C(NC(C)=O)(Nc1ccc(Br)cn1)C(F)(F)F (stereo not given)
activity change, negative = inhibition [1]: 0.568%
activity change, negative = inhibition [2]: 3.2%
activity, negative = inhibition [3]: -10.2%
Potency [4]: > 20.6 µM
activation [5]: 3.3%

O=C(O)CCCC(=O)Nc1ccn(-c2ccccc2)n1
activity change, negative = inhibition [1]: 1.68%
activity change, negative = inhibition [2]: -4.19%
activity, negative = inhibition [3]: 0.897%
Potency [4]: > 20.6 µM
activation [5]: 6.56%

CN(Cc1ccccc1)Cc1c[nH]c2ccccc12
activity change, negative = inhibition [1]: 15.6%
activity change, negative = inhibition [2]: -28.7%
activity, negative = inhibition [3]: 7.69%
Potency [4]: > 20.6 µM
activation [5]: -19.8%

CCOc1ccc(Cn2c(O)cc(=O)[nH]c2=O)cc1
activity change, negative = inhibition [1]: 11.9%
activity change, negative = inhibition [2]: 2.3%
activity, negative = inhibition [3]: 5.06%
Potency [4]: > 20.6 µM
activation [5]: 5.51%

CCOC(=O)C(CC(=O)O)N1CCCCC1 (stereo not given)
activity change, negative = inhibition [1]: 4.69%
activity change, negative = inhibition [2]: 10.9%
activity, negative = inhibition [3]: 3.36%
Potency [4]: > 20.6 µM
activation [5]: 11.2%

O=C1c2ccccc2C(=O)N1CC1c2ccccc2CCN1C(=O)N1CCOCC1 (stereo not given)
activity change, negative = inhibition [1]: -3.7%
activity change, negative = inhibition [2]: -0.0702%
activity, negative = inhibition [3]: 1.92%
Potency [4]: > 20.6 µM
activation [5]: 4.7%

COc1ccc(C2=Nn3c(nnc3-c3ccccn3)SC2)cc1OC
activity change, negative = inhibition [1]: -18.1%
activity change, negative = inhibition [2]: 23.1%
activity, negative = inhibition [3]: -0.925%
Potency [4]: > 20.6 µM
activation [5]: -20.2%

COc1cc(C2C3C(=O)N(c4ccc(F)cc4)C(=O)C3ON2c2ccccc2)ccc1O (stereo not given)
activity change, negative = inhibition [1]: -17.6%
activity change, negative = inhibition [2]: 0.386%
activity, negative = inhibition [3]: -1.27%
Potency [4]: > 20.6 µM
activation [5]: -4.56%

CCOc1ccc(/C(O)=C2/C(=O)C(=O)N(CCN(CC)CC)C2c2ccco2)cc1 (stereo not given)
activity change, negative = inhibition [1]: -1.27%
activity change, negative = inhibition [2]: -3.29%
activity, negative = inhibition [3]: 6.33%
Potency [4]: > 20.6 µM
activation [5]: -14.8%

COC(=O)c1[nH]c(C)c(/C(O)=C2\C(=O)C(=O)N(CCN3CCOCC3)C2c2ccccc2OC)c1C (stereo not given)
activity change, negative = inhibition [1]: 3.47%
activity change, negative = inhibition [2]: 17.3%
activity, negative = inhibition [3]: -6.01%
Potency [4]: > 20.6 µM
activation [5]: 0.0679%

CCCC(=O)N(Cc1cc2ccccc2[nH]c1=O)c1ccccc1OC
activity change, negative = inhibition [1]: -6.44%
activity change, negative = inhibition [2]: 22.4%
activity, negative = inhibition [3]: 5.08%
Potency [4]: > 20.6 µM
activation [5]: -13.3%

Cn1c(=O)c2c(nc(Oc3ccc4c(c3)OCO4)n2Cc2ccc(F)cc2)n(C)c1=O
activity change, negative = inhibition [1]: 28.8%
activity change, negative = inhibition [2]: 2.74%
activity, negative = inhibition [3]: 6.83%
Potency [4]: > 20.6 µM
activation [5]: -23.2%

From PubChem BioAssay (NCATS)
